FAK blocker = FAK (human) kinase inhibition; Q05397; biochemical FAK kinase activity assay; inhibition, %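 (tested at 7 µM)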; 97,000 compounds, 0.84% hits; AID 727;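 also: 0% = DMSO and 100% = reference compound high control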
ERa coact inh = ER-alpha (human) coactivator binding inhibition; inhibition, % at 25.6 µM; P03372; TR-FRET ER-alpha LBD / SRC-1 peptide, estradiol-bound; AID 629; 86,000 compounds, 1.7% hits; in the data active = inhibition above about 50%;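 also: 0% = receptor plus peptide control and 100% = peptide only without receptor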
ERa SRC1 pot = enhances coactivator binding to human estrogen receptor alpha. P03372. TR-FRET ERalpha-LBD/SRC-Cy5 coactivator binding, 2 h; 100 = basal binding, no effect. coactivator binding (% of control), % at 25.6 µM. 86,000 compounds, 1.3% hits. AID 639; in the data active = activity above about 200%;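 also: binding measured in presence of low estradiol as agonist stimulus; 0% = peptide alone without receptor and 100% = receptor with peptide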
CD11b adhes enh = enhancers of human CD11b/CD18 binding to fibrinogen. P05107+P11215. activation, % at 10 µM. AID 1499. 93,000 compounds, 0.07% hits. K562 CD11b/CD18 adhesion to fibrinogen, ATPlite luminescence;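 active = 10 µM primary screen giving 50% or more activity, confirmed by 40% or more on retest at that dose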
ERb SRC1 inh = blocks coactivator binding to human estrogen receptor beta. AID 633. inhibition, % at 25.6 µM. TR-FRET ER-beta LBD / SRC1-Cy5 peptide binding; receptor agonist-loaded with 1 µM estradiol. 86,000 compounds, 1.3% hits;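 active = compounds whose percent inhibition of the receptor-coactivator binding signal exceeds about 50% in the single-dose screen, limit read from the data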;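 also: 0% = receptor plus peptide wells without compound and 100% = peptide-only wells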
CD11b adhes inh = inhibitors of human CD11b/CD18 binding to fibrinogen; P05107+P11215; K562 CD11b/CD18 adhesion to fibrinogen, ATPlite luminescence; Mn2+ added to activate the integrin; inhibition, % at 10 µM; 93,000 compounds, 0.54% hits; AID 1497;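 active = primary inhibition of 50% or more at 10 µM, then 40% or more on retest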
FAK inh confirm = FAK (human) inhibition confirmed. shares compounds with FAK blocker. FAK kinase biochemical inhibition assay. inhibition, % at 7 µM. 750 compounds, 28% hits
Starred values were filed as active, the others as inactive; nt = no result given; [ ] = another dose, or the depositor's remark. A selection: hits, their analogues and other compounds. The true share with any hit is near 3.5%. Rule as the data show it, unless noted: active = inhibition above about 19%; inactive = the rest.

SMILES	FAK blocker	ERa coact inh	ERa SRC1 pot	CD11b adhes enh	ERb SRC1 inh	CD11b adhes inh	FAK inh confirm
CS(=O)(=O)N1CCN(c2ccccc2NC(=O)c2ccc(Br)o2)CC1	21*	-7	96	2	39	-7	3
COc1ccccc1OCCC(=O)OCC(=O)Nc1ccc(Br)cc1	nt	nt	nt	9	nt	-13	nt
O=C(NCCCCNC(=O)c1ccc(Cl)s1)c1ccc(Cl)s1	-2	4	155	nt	7	nt	nt
COc1ccc(CN(C(=S)Nc2ccccc2)C2CC(=O)N(c3ccc(Cl)cc3)C2=O)cc1 (stereo not given)	87*	nt	nt	21	nt	-8	1
CCCS(=O)(=O)N1CCC(C(=O)N2CCN(C(=O)OCC)CC2)CC1	-6	7	73	-7	16	-3	nt
O=c1c(O)c(-c2cccs2)oc2ccccc12	23*	0	90	3	-2	-54	12
O=S1(=O)CCN2C=C(Br)C=C(Br)C2=N1	-1	-1	94	3	-2	-7	nt
O=C(Cn1c(=O)n(Cc2ccccc2)c(=O)c2ccccc21)NCc1ccco1	-1	6	120	-1	8	-10	nt
CN(C)c1ccc(/C=C(/NC(=O)c2ccccc2)C(=O)N/N=C/c2ccc([N+](=O)[O-])c(O)c2)cc1	20*	nt	nt	-3	nt	13	5
O=C(NC1CCCCCC1)c1cccc(COCC(F)(F)F)c1	-1	-12	122	nt	4	nt	nt
C=C(c1cccc2ccccc12)P(=O)(O)O	29*	6	113	-4	2	-6	20*
CCN(CC)C(=O)CSc1nc(N)c2c3c(sc2n1)CC(C)CC3 (stereo not given)	28*	8	93	-2	-5	6	32*
CCC(=O)N1c2ccc(S(=O)(=O)CCC(=O)NCCC3=CCCCC3)cc2CC1C (stereo not given)	-5	3	113	nt	-1	nt	nt
CCOc1cc(/C=C2/NC(=S)NC2=O)ccc1OCc1ccc([N+](=O)[O-])cc1	41*	nt	nt	21	nt	29	22*
O=C(OCc1nc2ccccc2s1)c1cc2ccccc2oc1=O	nt	nt	nt	-2	nt	4	nt
CN(C)c1ccc(C(CC(=O)O)NC(=O)c2ccc(Cl)cc2)cc1 (stereo not given)	-5	-3	109	3	3	23	nt
CCOc1ccc2sc(NS(=O)(=O)c3ccc(OC)c(OC)c3)nc2c1	-8	-11	119	4	-10	-3	nt
O=C(CCCn1c(SCC(=O)NC2CCCC2)nc2ccccc2c1=O)NCC1CCCO1 (stereo not given)	nt	-5	109	nt	-4	nt	nt
CCCCn1c(NC(=O)c2ccccc2)c(C#N)c2nc3ccccc3nc21	42*	nt	nt	-10	nt	99*	1
COc1ccc(OCCCc2c(C)n[nH]c2C)cc1	-1	-7	96	1	7	16	nt
COCCCNC(=O)CN(c1cc(OC)ccc1OC)S(=O)(=O)c1ccccc1	2	-13	97	-2	-19	-6	nt
c1ccc(-n2cnc3cc(NCc4cccs4)ccc32)cc1	23*	-1	89	nt	-5	nt	8
CCOC(=O)c1c(NC(=O)CSc2nnc(-c3ccc(C)cc3)o2)sc(C(C)=O)c1C	-1	nt	nt	-7	nt	39	nt
Cc1oc(-c2ccccc2)cc1C(=O)Nc1cccc2ccccc12	26*	-8	125	-1	0	-5	25*
Nc1[nH]nc2nc(N3CCOCC3)nc(-c3ccccc3)c12	24*	-26	105	-1	-23	1	4
CCOc1cccc(-c2nnc3sc(-c4ccc(C)cc4)nn23)c1	nt	4	101	0	14	-1	nt
O=C(CSc1nc2cc(Cl)ccc2s1)c1ccco1	nt	12	73	-1	8	14	nt
O=c1cc(-c2ccccc2)c2ccccc2[nH]1	19*	8	97	4	-2	-7	-1
Nc1ncnc2nc(SCc3ccccc3)[nH]c12	38*	-5	110	0	2	-9	13
CCCCCC(=O)N/N=C(\C)c1ccc(Cl)cc1	-2	nt	nt	-2	nt	3	nt

Compound activity (PubChem)
